Data taken from PubChem BioAssay AID1159580 (chemical genetic matrix, 2015).
Where “and” joins values, the source holds several entries; their conditions need not be identical. Equal entries are not always repeated. Out of some 5,500 compounds screened, about 2,000 (36%) were called active. Roughly 18% stayed inconclusive and do not appear here. No stated cut-off is given here; in the data, active means normalized growth mostly below about 0.91 (no sharp cut-off); inconclusive means no clear call, values can overlap the other calls; inactive means mostly above about 0.92. The list shows a part of the results.

Experiment: chemical genetic growth profiling, strain panel (AID 1159580);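 further: tested at 20 µM; growth read once vehicle control cultures reached saturation at 30 °C; 1 = growth at the plate median or of vehicle wells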
Settings: growth OD

Measured: normalized growth

COc1c2c(cc3c1OCO3)CC[N+](C)=C2
inactive: S. cerevisiae deletion strains, locus YAL013W, strain DEP1, stronger effect = lower value 1 | S. cerevisiae deletion strains, locus YAL021C, strain ccr4, stronger effect = lower value 0.977 | S. cerevisiae deletion strains, locus YAL026C, strain drs2, stronger effect = lower value 0.995 | S. cerevisiae deletion strains, locus YAL030W, strain snc1, stronger effect = lower value 0.994 | S. cerevisiae deletion strains, locus YBL061C, strain skt5, stronger effect = lower value 1.01 | S. cerevisiae deletion strains, locus YBR009C, strain hhf1, stronger effect = lower value 0.984 | S. cerevisiae deletion strains, locus YBR021W, strain FUR4, stronger effect = lower value 1.02 | S. cerevisiae deletion strains, locus YBR023C, strain chs3, stronger effect = lower value 1.01 | S. cerevisiae deletion strains, locus YBR171W, strain sec66, stronger effect = lower value 0.997 | S. cerevisiae deletion strains, locus YBR229C, strain ROT2, stronger effect = lower value 0.999 | S. cerevisiae deletion strains, locus YBR231C, strain swc5, stronger effect = lower value 1.03 | S. cerevisiae deletion strains, locus YBR279W, strain paf1, stronger effect = lower value 1 | S. cerevisiae deletion strains, locus YCL011C, strain gbp2, stronger effect = lower value 0.986 | S. cerevisiae deletion strains, locus YCL016C, strain dcc1, stronger effect = lower value 0.974 | S. cerevisiae deletion strains, locus YCL029C, strain bik1, stronger effect = lower value 0.993 | S. cerevisiae deletion strains, locus YCL069W, strain vba3, stronger effect = lower value 0.99 | S. cerevisiae deletion strains, locus YCR088W, strain abp1, stronger effect = lower value 1 | S. cerevisiae deletion strains, locus YDL005C, strain med2, stronger effect = lower value 1 | S. cerevisiae deletion strains, locus YDL035C, strain GPR1, stronger effect = lower value 1.01 | S. cerevisiae deletion strains, locus YDL040C, strain nat1, stronger effect = lower value 1.01 | S. cerevisiae deletion strains, locus YDL074C, strain BRE1, stronger effect = lower value 1.04 | S. cerevisiae deletion strains, locus YDL101C, strain DUN1, stronger effect = lower value 1.02 | S. cerevisiae deletion strains, locus YDL134C, strain PPH21, stronger effect = lower value 1.05 | S. cerevisiae deletion strains, locus YDL185W, strain tfp1, stronger effect = lower value 1.01 | S. cerevisiae deletion strains, locus YDL192W, strain arf1, stronger effect = lower value 1 | S. cerevisiae deletion strains, locus YDR001C, strain nth1, stronger effect = lower value 0.977 | S. cerevisiae deletion strains, locus YDR069C, strain doa4, stronger effect = lower value 1.01 | S. cerevisiae deletion strains, locus YDR101C, strain arx1, stronger effect = lower value 1 | S. cerevisiae deletion strains, locus YDR137W, strain rgp1, stronger effect = lower value 1 | S. cerevisiae deletion strains, locus YDR150W, strain NUM1, stronger effect = lower value 0.993 | S. cerevisiae deletion strains, locus YDR159W, strain sac3, stronger effect = lower value 1.08 | S. cerevisiae deletion strains, locus YDR162C, strain NBP2, stronger effect = lower value 1.05 | S. cerevisiae deletion strains, locus YDR195W, strain ref2 1.01 | S. cerevisiae deletion strains, locus YDR297W, strain sur2, stronger effect = lower value 1.02 | S. cerevisiae deletion strains, locus YDR318W, strain mcm21, stronger effect = lower value 1 | S. cerevisiae deletion strains, locus YDR334W, strain swr1, stronger effect = lower value 0.991 | S. cerevisiae deletion strains, locus YDR335W, strain msn5, stronger effect = lower value 0.996 | S. cerevisiae deletion strains, locus YDR388W, stronger effect = lower value 0.994 | S. cerevisiae deletion strains, locus YDR392W, strain spt3, stronger effect = lower value 0.93 | S. cerevisiae deletion strains, locus YDR502C, strain sam2, stronger effect = lower value 1.01 | S. cerevisiae deletion strains, locus YEL003W, strain gim4, stronger effect = lower value 1 | S. cerevisiae deletion strains, locus YEL037C, strain rad23, stronger effect = lower value 0.986 | S. cerevisiae deletion strains, locus YEL061C, strain CIN8 (second series), stronger effect = lower value 0.998 | S. cerevisiae deletion strains, locus YER015W, strain faa2, stronger effect = lower value 0.998 | S. cerevisiae deletion strains, locus YER016W, strain bim1, stronger effect = lower value 1.01 | S. cerevisiae deletion strains, locus YER110C, stronger effect = lower value 1.01 | S. cerevisiae deletion strains, locus YER111C, strain swi4, stronger effect = lower value 1 | S. cerevisiae deletion strains, locus YER155C, strain BEM2 (second series), stronger effect = lower value 1.06 | S. cerevisiae deletion strains, locus YER155C, strain BEM2, stronger effect = lower value 0.976 | S. cerevisiae deletion strains, locus YER167W, strain BCK2, stronger effect = lower value 0.997 | S. cerevisiae deletion strains, locus YFR010W, strain ubp6, stronger effect = lower value 0.996 | S. cerevisiae deletion strains, locus YGL078C, strain dbp3, stronger effect = lower value 1.04 | S. cerevisiae deletion strains, locus YGL086W, strain mad1, stronger effect = lower value 1.01 | S. cerevisiae deletion strains, locus YGL167C, strain pmr1, stronger effect = lower value 0.993 | S. cerevisiae deletion strains, locus YGL173C, strain kem1, stronger effect = lower value 1.02 | S. cerevisiae deletion strains, locus YGL227W, strain vid30, stronger effect = lower value 0.999 | S. cerevisiae deletion strains, locus YGL240W, strain doc1, stronger effect = lower value 1.02 | S. cerevisiae deletion strains, locus YGL248W, strain PDE1, stronger effect = lower value 1.03 | S. cerevisiae deletion strains, locus YGL253W, strain hxk2, stronger effect = lower value 1 | S. cerevisiae deletion strains, locus YGR078C, strain PAC10, stronger effect = lower value 0.987 | S. cerevisiae deletion strains, locus YGR135W, strain pre9, stronger effect = lower value 1.03 | S. cerevisiae deletion strains, locus YGR252W, strain gcn5, stronger effect = lower value 1.05 | S. cerevisiae deletion strains, locus YHR013C, strain ard1, stronger effect = lower value 0.974 | S. cerevisiae deletion strains, locus YHR027C, strain rpn1, stronger effect = lower value 0.981 | S. cerevisiae deletion strains, locus YHR030C, strain SLT2, stronger effect = lower value 0.989 | S. cerevisiae deletion strains, locus YHR079C, strain IRE1 (second series), stronger effect = lower value 1.01 | S. cerevisiae deletion strains, locus YHR079C, strain IRE1, stronger effect = lower value 1 | S. cerevisiae deletion strains, locus YHR094C, strain hxt1, stronger effect = lower value 1 | S. cerevisiae deletion strains, locus YHR129C, strain ARP1, stronger effect = lower value 1 | S. cerevisiae deletion strains, locus YHR142W, strain chs7, stronger effect = lower value 0.982 | S. cerevisiae deletion strains, locus YHR200W, strain rpn10, stronger effect = lower value 0.998 | S. cerevisiae deletion strains, locus YIL066C, strain RNR3, stronger effect = lower value 1 | S. cerevisiae deletion strains, locus YIL073C, strain SPO22, stronger effect = lower value 1.06 | S. cerevisiae deletion strains, locus YIL125W, strain kgd1, stronger effect = lower value 0.995 | S. cerevisiae deletion strains, locus YIR030C, strain dcg1, stronger effect = lower value 1.01 | S. cerevisiae deletion strains, locus YJL092W, strain hpr5, stronger effect = lower value 0.988 | S. cerevisiae deletion strains, locus YJL095W, strain BCK1 (second series), stronger effect = lower value 1 | S. cerevisiae deletion strains, locus YJL095W, strain BCK1, stronger effect = lower value 1.05 and 0.977 | S. cerevisiae deletion strains, locus YJL115W, strain asf1, stronger effect = lower value 0.977 | S. cerevisiae deletion strains, locus YJL129C, strain trk1, stronger effect = lower value 1.01 | S. cerevisiae deletion strains, locus YJL134W, strain LCB3, stronger effect = lower value 0.994 | S. cerevisiae deletion strains, locus YJL154C, strain vps35, stronger effect = lower value 0.985 | S. cerevisiae deletion strains, locus YJL164C, strain tpk1, stronger effect = lower value 0.965 | S. cerevisiae deletion strains, locus YJL166W, strain qcr8, stronger effect = lower value 1.01 | S. cerevisiae deletion strains, locus YJL168C, strain set2, stronger effect = lower value 1.01 | S. cerevisiae deletion strains, locus YJL187C, strain SWE1 (second series), stronger effect = lower value 1.04 | S. cerevisiae deletion strains, locus YJL187C, strain SWE1, stronger effect = lower value 1.02 | S. cerevisiae deletion strains, locus YJR043C, strain POL32, stronger effect = lower value 0.99 | S. cerevisiae deletion strains, locus YJR066W, strain TOR1, stronger effect = lower value 0.886 | S. cerevisiae deletion strains, locus YKL009W, strain mrt4, stronger effect = lower value 1.04 | S. cerevisiae deletion strains, locus YKL068W, stronger effect = lower value 0.996 | S. cerevisiae deletion strains, locus YKL085W, strain MDH1 (second series), stronger effect = lower value 1.01 | S. cerevisiae deletion strains, locus YKL085W, strain MDH1, stronger effect = lower value 1.01 | S. cerevisiae deletion strains, locus YKL160W, strain elf1, stronger effect = lower value 0.977 | S. cerevisiae deletion strains, locus YKL190W, strain CNB1, stronger effect = lower value 1 | S. cerevisiae deletion strains, locus YKR001C, strain vps1, stronger effect = lower value 1.02 | S. cerevisiae deletion strains, locus YKR026C, strain gcn3, stronger effect = lower value 0.993 | S. cerevisiae deletion strains, locus YKR091W, strain srl3, stronger effect = lower value 0.99 | S. cerevisiae deletion strains, locus YLL001W, strain dnm1, stronger effect = lower value 1 | S. cerevisiae deletion strains, locus YLL026W, stronger effect = lower value 1 | S. cerevisiae deletion strains, locus YLL041C, strain sdh2, stronger effect = lower value 0.984 | S. cerevisiae deletion strains, locus YLR027C, strain aat2, stronger effect = lower value 1.01 | S. cerevisiae deletion strains, locus YLR039C, strain RIC1, stronger effect = lower value 1.1 | S. cerevisiae deletion strains, locus YLR058C, strain SHM2, stronger effect = lower value 1.02 | S. cerevisiae deletion strains, locus YLR102C, strain apc9, stronger effect = lower value 1 | S. cerevisiae deletion strains, locus YLR113W, strain HOG1, stronger effect = lower value 0.978 | S. cerevisiae deletion strains, locus YLR221C, strain rsa3, stronger effect = lower value 1.04 | S. cerevisiae deletion strains, locus YLR258W, strain gsy2, stronger effect = lower value 1.02 | S. cerevisiae deletion strains, locus YLR262C, strain YPT6 (second series), stronger effect = lower value 0.995 | S. cerevisiae deletion strains, locus YLR262C, strain YPT6, stronger effect = lower value 1.12 | S. cerevisiae deletion strains, locus YLR268W, strain sec22, stronger effect = lower value 0.999 | S. cerevisiae deletion strains, locus YLR320W, strain mms22, stronger effect = lower value 1.06 | S. cerevisiae deletion strains, locus YLR342W, strain FKS1, stronger effect = lower value 1.01 | S. cerevisiae deletion strains, locus YLR357W, strain rsc2, stronger effect = lower value 0.968 | S. cerevisiae deletion strains, locus YLR370C, strain arc18, stronger effect = lower value 1 | S. cerevisiae deletion strains, locus YLR371W, strain rom2, stronger effect = lower value 1.01 | S. cerevisiae deletion strains, locus YLR384C, strain iki3, stronger effect = lower value 0.999 | S. cerevisiae deletion strains, locus YLR418C, strain cdc73, stronger effect = lower value 1.03 | S. cerevisiae deletion strains, locus YML016C, strain PPZ1, stronger effect = lower value 1.01 | S. cerevisiae deletion strains, locus YML032C, strain rad52, stronger effect = lower value 0.999 | S. cerevisiae deletion strains, locus YML120C, strain ndi1, stronger effect = lower value 0.977 | S. cerevisiae deletion strains, locus YML124C, strain tub3, stronger effect = lower value 1.01 | S. cerevisiae deletion strains, locus YMR058W, strain fet3, stronger effect = lower value 1 | S. cerevisiae deletion strains, locus YMR078C, strain ctf18, stronger effect = lower value 1 | S. cerevisiae deletion strains, locus YMR125W, strain sto1, stronger effect = lower value 0.923 | S. cerevisiae deletion strains, locus YMR129W, stronger effect = lower value 0.996 | S. cerevisiae deletion strains, locus YMR205C, strain PFK2, stronger effect = lower value 0.975 | S. cerevisiae deletion strains, locus YMR223W, strain ubp8, stronger effect = lower value 1.02 | S. cerevisiae deletion strains, locus YMR231W, strain pep5, stronger effect = lower value 1.01 | S. cerevisiae deletion strains, locus YMR307W, strain GAS1, stronger effect = lower value 1.03 | S. cerevisiae deletion strains, locus YNL067W, strain RPL9B, stronger effect = lower value 1.03 | S. cerevisiae deletion strains, locus YNL071W, strain lat1, stronger effect = lower value 0.998 | S. cerevisiae deletion strains, locus YNL183C, strain NPR1, stronger effect = lower value 0.923 | S. cerevisiae deletion strains, locus YNL209W, strain ssb2, stronger effect = lower value 0.992 | S. cerevisiae deletion strains, locus YNL233W, strain BNI4, stronger effect = lower value 1.01 | S. cerevisiae deletion strains, locus YNL248C, strain rpa49, stronger effect = lower value 0.924 | S. cerevisiae deletion strains, locus YNL250W, strain rad50, stronger effect = lower value 1.03 | S. cerevisiae deletion strains, locus YNL271C, strain bni1, stronger effect = lower value 1.03 | S. cerevisiae deletion strains, locus YNL298W, strain CLA4, stronger effect = lower value 0.992 | S. cerevisiae deletion strains, locus YNL307C, strain MCK1, stronger effect = lower value 1.01 | S. cerevisiae deletion strains, locus YNL322C, strain KRE1 (second series), stronger effect = lower value 0.997 | S. cerevisiae deletion strains, locus YNR049C, strain mso1, stronger effect = lower value 0.979 | S. cerevisiae deletion strains, locus YNR052C, strain pop2, stronger effect = lower value 1.01 | S. cerevisiae deletion strains, locus YOL012C, strain htz1 0.651 | S. cerevisiae deletion strains, locus YOL147C, strain pex11, stronger effect = lower value 1 | S. cerevisiae deletion strains, locus YOR001W, strain rrp6, stronger effect = lower value 1.03 | S. cerevisiae deletion strains, locus YOR061W, strain CKA2, stronger effect = lower value 1.01 | S. cerevisiae deletion strains, locus YOR069W, strain VPS5, stronger effect = lower value 1 | S. cerevisiae deletion strains, locus YOR070C, strain gyp1, stronger effect = lower value 1.02 | S. cerevisiae deletion strains, locus YOR080W, strain dia2, stronger effect = lower value 1.02 | S. cerevisiae deletion strains, locus YOR083W, strain WHI5, stronger effect = lower value 0.97 | S. cerevisiae deletion strains, locus YOR106W, strain vam3, stronger effect = lower value 0.937 | S. cerevisiae deletion strains, locus YOR136W, strain idh2, stronger effect = lower value 1.03 | S. cerevisiae deletion strains, locus YOR144C, strain elg1, stronger effect = lower value 1 | S. cerevisiae deletion strains, locus YOR184W, strain ser1, stronger effect = lower value 0.996 | S. cerevisiae deletion strains, locus YOR231W, strain MKK1, stronger effect = lower value 0.994 | S. cerevisiae deletion strains, locus YOR265W, strain rbl2, stronger effect = lower value 0.996 | S. cerevisiae deletion strains, locus YOR270C, strain vph1, stronger effect = lower value 0.991 | S. cerevisiae deletion strains, locus YOR290C, strain snf2, stronger effect = lower value 0.919 | S. cerevisiae deletion strains, locus YOR316C, strain cot1, stronger effect = lower value 1.01 | S. cerevisiae deletion strains, locus YPL051W, strain arl3, stronger effect = lower value 1.03 | S. cerevisiae deletion strains, locus YPL078C, strain atp4, stronger effect = lower value 0.952 | S. cerevisiae deletion strains, locus YPL106C, strain sse1, stronger effect = lower value 0.972 | S. cerevisiae deletion strains, locus YPL240C, strain hsp82, stronger effect = lower value 1.01 | S. cerevisiae deletion strains, locus YPL256C, strain CLN2, stronger effect = lower value 0.975 | S. cerevisiae deletion strains, locus YPR119W, strain clb2, stronger effect = lower value 1.01 | S. cerevisiae deletion strains, locus YPR141C, strain kar3, stronger effect = lower value 1.01 | S. cerevisiae deletion strains, locus YPR163C, strain tif3, stronger effect = lower value 1.02 | S. cerevisiae deletion strains, locus YPR167C, strain met16, stronger effect = lower value 1.01 | S. cerevisiae deletion strains, strain wtn01, stronger effect = lower value 1 | S. cerevisiae strains, strain wild type, stronger effect = lower value 1
